# According to PubChem BioAssay:
# Active and inactive are the calls of the source. The rule behind the calls is not given here.
# Biological target: Pantothenate synthetase (Mycobacterium tuberculosis (strain ATCC 25618 / H37Rv)) (UniProt P9WIL5)
# Assay: Recombinant Mtb pantothenate synthetase (PanC) inhibitors, coupled enzyme, confirmatory (AID 375);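 note: 0% = full reaction with vehicle and 100% = no enzyme background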
# Settings: coupled enzyme assay; at 10 µM, active compounds read high
# Pantothenate synthetase (Mycobacterium tuberculosis (strain ATCC 25618 / H37Rv)), sequence (P9WIL5 whole entry, looked up): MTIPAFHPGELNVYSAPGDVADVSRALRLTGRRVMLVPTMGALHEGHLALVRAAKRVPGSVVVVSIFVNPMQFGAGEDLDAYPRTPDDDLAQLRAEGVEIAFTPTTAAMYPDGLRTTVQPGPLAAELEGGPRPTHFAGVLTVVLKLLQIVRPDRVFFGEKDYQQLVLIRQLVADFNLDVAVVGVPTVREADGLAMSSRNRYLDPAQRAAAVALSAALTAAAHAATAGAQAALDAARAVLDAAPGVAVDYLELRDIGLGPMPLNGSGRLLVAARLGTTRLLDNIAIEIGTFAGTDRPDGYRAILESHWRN
row,Structure (SMILES),inhibition
1,COC(=O)CSc1ncccc1-c1nc2ccccc2[nH]1,0% (inactive)
2,COc1ccc(NC(=O)CSc2nnc(-c3ccccc3C)n2C)cc1,0% (inactive)
3,CCn1c(SC)nc2c(c1=O)SC(C)C2 (stereo not given),0% (inactive)
4,COc1ccc(-c2cc(C(F)(F)F)nc(SCC(=O)NCc3ccco3)n2)cc1OC,3% (inactive)
5,CN(C)c1nc(N)nc(-c2nc3ccccc3s2)n1,0% (inactive)
6,S=c1[nH]nc(-c2ccccc2)n1C1C=CCCC1 (stereo not given),0% (inactive)
7,NC(=O)OCC(COC(N)=O)c1ccccc1,1% (inactive)
8,CNCCC=C1c2ccccc2CCc2ccccc21,0% (inactive)
9,O=C(Nc1ccc(S(=O)(=O)N2CCCCCC2)cc1)c1ccco1,2% (inactive)
10,CCOC(=O)c1ccc(NC(=O)CCc2nc(-c3cccc(C)c3)no2)cc1,2% (inactive)
11,Cn1c(=O)c2c(nc(Br)n2CCSc2ncccn2)n(C)c1=O,9% (inactive)
12,O=C(OC1CCOC1=O)c1ccc2ccccc2n1 (stereo not given),4% (inactive)
13,CCNc1nc(NCC)n2c(SCc3nc4ccccc4c(=O)[nH]3)nnc2n1,1% (inactive)
14,O=C(Nc1ccc(Cl)c(C(F)(F)F)c1)N1CCCC(O)C1 (stereo not given),4% (inactive)
15,O=C(O)c1cc(-c2ccccc2)nc2ccccc12,3% (inactive)
16,Cc1nc(NC2=NCN(CC3CCCO3)CN2)nc2ccccc12 (stereo not given),0% (inactive)
17,C[C@@H]1C[C@H]2[C@@H]3C[C@H](F)C4=CC(=O)C=C[C@]4(C)[C@@]3(F)[C@@H](O)C[C@]2(C)[C@@]1(O)C(=O)COC(=O)C(C)(C)C,0% (inactive)
18,COc1ccc(C(=O)Nc2cccc(C)c2)cc1S(=O)(=O)N1CCOCC1,1% (inactive)
19,CCc1nnc(NC(=O)CSc2nnc3scc(-c4ccc(C)cc4)n23)s1,0% (inactive)
20,CC(C)(C)SCCNC(=O)COc1ccccc1,3% (inactive)

row,Structure (SMILES),inhibition
1,COc1ccc(C)cc1NC(=O)c1nnn(Cc2cccc(F)c2)c1N,13% (inactive)
2,CCOC(=O)C(C#N)C(c1cccnc1)c1c(C)[nH][nH]c1=O (stereo not given),3% (inactive)
3,Cc1cc(C)n(C(=O)CCCCCC(=O)n2nc(C)cc2C)n1,6% (inactive)
4,COc1ccc(CCN2C(=O)C3C4C=CC(C4)C3C2=O)cc1OC (stereo not given),0% (inactive)
5,CCCCCCn1c(SCC(=O)OC)nc2c1c(=O)[nH]c(=O)n2C,0% (inactive)
6,CCOC(=O)c1ccc(NS(=O)C23CC4CC(CC(C4)C2)C3)cc1 (stereo not given),8% (inactive)
7,CCC(CC)n1[nH]c(=O)c2c(C)cc(C)nc21,3% (inactive)
8,Cc1ccc(NC(=O)CSc2nnc(CNC(=O)c3c(F)cccc3Cl)o2)cc1,3% (inactive)
9,O=c1c2ccccc2nc(SCc2cccc(F)c2)n1Cc1ccco1,4% (inactive)
10,Cc1nc(NC2=NCN(CCc3ccccc3)CN2)nc2c(C)cccc12,0% (inactive)
11,Cn1nnc2cc(C(=O)N3CCCCCC3)ccc21,0% (inactive)
12,CC(=O)c1c(O)cc(C)n(Nc2nc(C)cc(C)n2)c1=O,0% (inactive)
13,CCOC(=O)N1CCN(C(=O)c2ccc3c(SCC(=O)O)c4c(nc3c2)CCCC4)CC1,0% (inactive)
14,COCCNC(=O)c1ccc2c(c1)nc(C)n2-c1cccc(F)c1,9% (inactive)
15,O=C(Nc1nc(-c2ccccn2)cs1)C1CC1,0% (inactive)
16,Cc1cnc(NC(=O)CSc2nnc(-c3ccccc3)n2Cc2ccccc2)s1,0% (inactive)
17,CC(O)CN(Cc1cccc(Cl)c1)CC(C)O (stereo not given),5% (inactive)
18,CC(C)[N+]1(C)[C@@H]2CC[C@H]1CC(OC(=O)C(CO)c1ccccc1)C2 (stereo not given in full),0% (inactive)
19,O=C(O)C1C2C=CC(O2)C1C(=O)NCc1ccc(Cl)cc1 (stereo not given),13% (inactive)
20,O=[n+]1c2c(n([O-])c3cc(F)c(N4CCCC4)cc31)CCC2,9% (inactive)
